Most compounds without a hit are left out; they make up all but 12% or so of the library.
BAZ2B block = qHTS Assay for Inhibitors of BAZ2B. Bromodomain adjacent to zinc finger domain protein 2B (Homo sapiens), Q9UIF8. AlphaScreen BAZ2B-H3K14Ac peptide displacement. Potency, µM (doses to about 114 µM), most hits filed as inhibitors. actives 4.4% (n = 360,000); also: nearly all actives have a fitted effect of over 60% in size
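Multi-concentration screen (max 110 uM) measuring displacement of acetylated histone H3 peptide from BAZ2B by AlphaScreen, using 50 nM protein, 50 nM peptide and 10 ug/mL streptavidin donor plus Ni-chelate acceptor beads.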
G9a block = qHTS Assay for Inhibitors of Histone Lysine Methyltransferase G9a; Histone-lysine N-methyltransferase EHMT2 (Homo sapiens), Q96KQ7; G9a H3K9 monomethylation, AlphaScreen, 2 h; Potency, µM (doses to about 102 µM), hits mostly inhibitors; actives 8.8% (n = 350,000); also: nearly all actives have a fitted effect of over 75% in size
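G9a (20 nM) preincubated 15 min RT with compounds, then 500 nM biotinylated H3K9 peptide and 20 uM SAM added; 2 h RT reaction. Monomethyl-H3K9 product detected by AlphaScreen with anti-H3K9me1 antibody, streptavidin donor and anti-rabbit IgG acceptor beads.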
JMJD2A Tudor inh = qHTS Assay for Inhibitors of JMJD2A-Tudor Domain; Lysine-specific demethylase 4A (Homo sapiens), O75164; AlphaScreen JMJD2A-Tudor / H3K4me3 peptide binding; Potency, µM (series often up to 114 µM), hits mostly inhibitors; actives 4.4% (n = 390,000); AID 504339, 2011; also: nearly all actives have a fitted effect of over 50% in size
Target sequence (O75164 whole entry, looked up, the tested form may be a part): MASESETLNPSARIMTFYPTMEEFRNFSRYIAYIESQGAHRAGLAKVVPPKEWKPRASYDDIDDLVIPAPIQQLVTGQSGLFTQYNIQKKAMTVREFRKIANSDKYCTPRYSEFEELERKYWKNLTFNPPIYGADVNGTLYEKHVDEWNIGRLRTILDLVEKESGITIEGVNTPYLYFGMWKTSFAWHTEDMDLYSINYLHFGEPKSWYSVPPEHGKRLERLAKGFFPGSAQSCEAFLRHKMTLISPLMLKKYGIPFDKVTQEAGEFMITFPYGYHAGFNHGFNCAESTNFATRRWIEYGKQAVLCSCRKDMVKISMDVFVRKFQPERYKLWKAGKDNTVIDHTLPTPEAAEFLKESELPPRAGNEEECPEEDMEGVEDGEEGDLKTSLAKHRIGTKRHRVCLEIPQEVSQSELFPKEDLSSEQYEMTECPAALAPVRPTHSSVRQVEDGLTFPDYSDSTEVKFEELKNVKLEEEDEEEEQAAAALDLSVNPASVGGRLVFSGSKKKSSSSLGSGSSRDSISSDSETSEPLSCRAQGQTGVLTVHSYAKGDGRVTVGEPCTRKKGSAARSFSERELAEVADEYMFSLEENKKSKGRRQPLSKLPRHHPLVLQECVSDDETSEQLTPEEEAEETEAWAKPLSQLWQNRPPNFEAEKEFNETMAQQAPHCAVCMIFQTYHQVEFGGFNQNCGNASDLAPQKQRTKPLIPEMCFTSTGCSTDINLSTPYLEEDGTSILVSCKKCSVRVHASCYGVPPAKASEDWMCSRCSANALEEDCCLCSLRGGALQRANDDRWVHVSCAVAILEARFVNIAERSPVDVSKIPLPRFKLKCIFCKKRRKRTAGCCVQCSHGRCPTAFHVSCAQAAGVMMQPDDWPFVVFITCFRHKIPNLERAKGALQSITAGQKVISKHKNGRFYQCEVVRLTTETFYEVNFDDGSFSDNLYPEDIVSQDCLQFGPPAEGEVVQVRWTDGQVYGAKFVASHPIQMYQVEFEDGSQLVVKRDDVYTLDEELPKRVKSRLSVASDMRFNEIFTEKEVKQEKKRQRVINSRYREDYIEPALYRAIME
HP1b chromo inh = HTS for Inhibitors of HP1-beta Chromodomain Interactions with Methylated Histone Tails; Chromobox protein homolog 1 (Homo sapiens), P83916; AlphaScreen HP1-beta / biotin-H3K9me3 peptide binding; Potency, µM (titrated, usually from 114 µM), actives largely listed as inhibitors; actives 0.56% (n = 390,000); also: nearly all actives have a fitted effect of over 70% in size
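AlphaScreen: HP1-beta (50 nM) preformed 30 min with biotin-H3(1-18)K9me3 peptide (50 nM) in PBS pH 7.4, 0.01% Tween-20. Compound added for 30 min at RT, then streptavidin donor/nickel chelate acceptor beads (10 ug/mL) for 30 min.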
Sfp inh = qHTS Assay for Inhibitors of Bacillus subtilis Sfp phosphopantetheinyl transferase (PPTase); 4'-phosphopantetheinyl transferase ffp (Bacillus subtilis), Q9F4F7; Biochemical Sfp PPTase activity, qHTS; Potency, µM, hits mostly inhibitors; actives 3.5% (n = 310,000);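 also: the enzyme is Sfp with the accession as filed and its product quenches rhodamine fluorescence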
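Compounds were incubated with enzyme (final 15 nM) for 15 min at room temperature before substrate addition started the reaction. Fluorescence at 525 nm excitation, 598 nm emission was recorded immediately and after 30 minutes.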
Each line names hits and unclear results; the compound was inactive in the other large screens. Calls follow the shape of the dose curve; as a rule, active = well fitted curve in the direction sought with a large enough effect; inconclusive = small, poorly fitted or top-dose-only effect, or another doubt; inactive = no such curve, though single readings can be large; an effect the other way counts as inactive or inconclusive.

COc1ccc(-c2nc(C)c(C(C)=O)n2O)cc1OC	BAZ2B block inconclusive, G9a block inconclusive
O=C(CN1CCN(C(=O)c2ccc(OCc3cn4ccccc4n3)cc2)CC1)Nc1cccc(F)c1	none (no result: BAZ2B block, G9a block, Sfp inh)
Cc1ccc(NC(=O)c2cc(-c3ccc(C)o3)nc3ccccc23)cc1	G9a block 10µM, JMJD2A Tudor inh 79µM, Sfp inh 10µM
CC(C)(C)N(Cc1ccccc1)C(=O)c1cccs1	none
COc1cccc(-n2c(C)cc(/C=C3/C(=N)N4C(=NC3=O)SN=C4S(C)(=O)=O)c2C)c1	BAZ2B block 56µM, G9a block 45µM, JMJD2A Tudor inh inconclusive
Cc1noc(C)c1S(=O)(=O)Nc1ccc(C(=O)N2CCCCC2)cc1	none
CC(=O)N1/C(=C/c2ccc(N(C)C)cc2)C(=O)c2ccccc21	BAZ2B block 10µM, G9a block 11.2µM, JMJD2A Tudor inh 17.8µM, HP1b chromo inh 22.4µM
CC(c1n[nH]c(=S)n1-c1ccc(Cl)cc1)N(C)C (centres undefined)	G9a block 8.9µM, JMJD2A Tudor inh 7.9µM
COc1cccc(CNC(=O)Cc2nc3nc(C)cc(C)n3n2)c1	none
Cc1ccccc1-c1cc(C(=O)NCc2cccs2)nn1CC1CC(c2cccc([N+](=O)[O-])c2)=NO1 (centres undefined)	none (no result: Sfp inh)
NC(=O)c1cc[n+](CC2=C(C(=O)O)N3C(=O)[C@@H](NC(=O)[C@@H](c4ccccc4)S(=O)(=O)[O-])[C@H]3SC2)cc1	G9a block 3.8µM (no result: BAZ2B block, JMJD2A Tudor inh, HP1b chromo inh, Sfp inh)
CN(C)c1ccc(/C=N/Nc2nncc3ccccc23)cc1	G9a block 28µM
CCOC(=O)N1CCC(N(CCOC)C(=S)Nc2cccc(SC)c2)CC1	BAZ2B block inconclusive
COc1ccccc1/C=C/C(=O)NC(=S)Nc1ccccn1	none
CCOc1ccc(NS(=O)(=O)c2ccc(OCC(=O)N3CCCC3)cc2)cc1	none
CC(C)CC(NC(=O)CC12CC3CC(CC(C3)C1)C2)C(=O)NC1=NCCS1 (centres undefined)	JMJD2A Tudor inh 22µM (no result: G9a block)
COc1ccc(CNS(=O)(=O)c2c(C)[nH]c(C)c2C(=O)N2CCCC2)cc1	none
C/C(=N\NC(=O)c1ccc(OC2OCCOC2Oc2ccc(C(=O)N/N=C(\C)c3ccncc3)cc2)cc1)c1ccncc1 (centres undefined)	G9a block 13µM
Cc1ccc(NC(=S)NCCc2ccccc2)nc1	G9a block 1.58µM
Nc1ccccc1SCc1csc(-c2ccc(Cl)cc2)n1	G9a block 35µM, Sfp inh 14µM
NC(=O)CSc1nc2ccccc2c(=O)n1Cc1ccco1	none
Cc1ccc(CN2C(=O)C(Cc3ccccc3)Nc3ncnc(N4CCN(c5ccccc5)CC4)c32)cc1 (centres undefined)	none (no result: Sfp inh)
CC(=O)OC1CCC2(C)C3=C(CCC2C1(C)C)[C@@]1(C)CCC(C(C)CCC=C(C)C)[C@@]1(C)CC3 (some centres undefined)	none (no result: BAZ2B block, JMJD2A Tudor inh, HP1b chromo inh)
O=C(CSc1nnnn1C1CCCCC1)Nc1ccccc1N1CCOCC1	G9a block 35.5µM
COc1ccccc1-c1nc(C#N)c(N2CCN(C(=O)c3ccco3)CC2)o1	none
CSc1nnc(-c2sc3cc(C(F)(F)F)cnc3c2-c2cccnc2)n1C	G9a block 50µM
CCOC(=O)c1nnn(CC(=O)Nc2ccccc2OC)c1C(=O)OCC	none
CN(C)CCNc1oc(-c2ccc(COc3ccc(Cl)cc3)o2)nc1C#N	BAZ2B block inconclusive, G9a block inconclusive, JMJD2A Tudor inh 40µM (no result: Sfp inh)
O=C(O)c1cccc(-n2cccc2/C=C/[N+](=O)[O-])c1	BAZ2B block 32µM, G9a block 10µM, JMJD2A Tudor inh 22µM, HP1b chromo inh 20µM, Sfp inh 32µM
O=C(NC1CCCCCCC1)c1c(O)c2ccccc2[nH]c1=O	none
CCOc1ccccc1NC(=O)Nc1ccc(Br)cn1	none
N/C(Cn1cncn1)=N\NC(=O)c1ccc(Cl)cc1Cl	G9a block 8.9µM, JMJD2A Tudor inh 13µM, HP1b chromo inh inconclusive
COC(=O)c1ccc(N2CCCCC2)c(N)c1	none (no result: G9a block)
S=c1[nH]nc(-c2ccco2)n1-c1ccc(Br)cc1	JMJD2A Tudor inh 25µM, HP1b chromo inh inconclusive (no result: BAZ2B block, G9a block, Sfp inh)
O=C(NCCCn1ccnc1)C(=O)NCC1OCCN1S(=O)(=O)c1ccc(Cl)cc1 (centres undefined)	BAZ2B block 13µM, JMJD2A Tudor inh 79µM
CCOc1ccc(CN2C(=O)c3ccccc3Sc3ccc(C(=O)NCCCN4CCOCC4)cc32)cc1	BAZ2B block 79µM
Cc1ccc(N2CC(C(=O)NCCS(=O)(=O)N3CCN(c4ccccc4)CC3)CC2=O)cc1C (centres undefined)	none
Cc1cccc2c(N=Nc3ccccc3)c(O)[nH]c12	G9a block 39.8µM
Cc1nc2cc(NC(=O)Nc3ccc(N4CCOCC4)cc3)ccc2n1C	G9a block 8.9µM
COc1cc2c(cc1OC)CN(C1CC(=O)N(c3c(C)cccc3C)C1=O)CC2 (centres undefined)	G9a block 79µM
c1ccc2c(c1)C(=Nn1cnnc1)c1ccccc1-2	none
OCCC1CN(Cc2cnc(N3CCCC3)s2)CCN1Cc1ccccc1 (centres undefined)	none
O=C(Nc1ccccc1)C1CCN(S(=O)(=O)c2ccc3c(c2)CCCN3C(=O)C2CCC2)CC1	none (no result: Sfp inh)
O=C(Nc1ccc2c(c1)OCO2)c1cccc(S(=O)(=O)N2CCCC2)c1	none
COc1ccc(NS(=O)(=O)c2cc(NC(=O)c3cc(F)c(F)c(F)c3F)ccc2N2CCCC2)cc1	none (no result: G9a block)
Cc1ccccc1C1C(=O)c2ccccc2C1=O	none (no result: G9a block)
C[C@H](CO)N1C[C@H](C)[C@@H](CN(C)C(=O)Nc2ccc3c(c2)OCO3)Oc2ccc(NC(=O)C3CCCCC3)cc2C1=O	none (no result: BAZ2B block, G9a block, Sfp inh)
CN(C(=O)C1CCOC1)c1nnc(C2CCOC2)s1 (centres undefined)	none
COc1cccc(C(=O)Nc2ccc(NC(C)=O)cc2)c1	none
C#CCOCCOCCOCCNc1nc(N2CCN(C(=O)[C@H]([C@@H](C)CC)n3cc(CCCCN)nn3)CC2)nc(N2CCN(C(=O)[C@H](C)n3cc(CCC(=O)O)nn3)CC2)n1	BAZ2B block inconclusive, G9a block 79.4µM, Sfp inh inconclusive
CN1C(=O)NC(c2ccccc2[N+](=O)[O-])C2=C1CCCC2=O (centres undefined)	G9a block 44.7µM
COc1ccc(C)cc1NC(=O)C1CCCN1S(=O)(=O)c1ccccc1F (centres undefined)	G9a block 8.9µM (no result: Sfp inh)
Cc1nc2c(C(=O)NCc3ccccc3)c[nH]n2c(=O)c1Cl	G9a block 79.4µM
COc1ccccc1CN1CN(S(=O)(=O)c2ccccc2)c2nc3ccccc3nc21	G9a block 31.6µM
CN(C)CCOC(C1CCCCC1)C1CCCCC1	none
Cc1cc(NC(=O)c2cc([N+](=O)[O-])cc([N+](=O)[O-])c2C)no1	BAZ2B block inconclusive, Sfp inh 79.4µM (no result: G9a block)
O=C(CSc1ncccn1)Nc1cccc2ccccc12	none

Bioassay records from PubChem BioAssay.
